Common to all, as to experiment: NCI-60 one-dose screen, 48 h (100 = growth as untreated, 0 = no growth, -100 = all killed)
Common to all, as to conditions: 10 µM unless noted

Test [1] has as its system EKVX NSCLC.
Test [2] relates to SN12C renal.
The subject of test [3] is TK-10 renal.
Test [4] relates to ACHN renal.
In test [5] the test system is CAKI-1 renal.
For test [6], the system named is CCRF-CEM leukemia.
Test [7] relates to SR leukemia.
The subject of test [8] is RPMI-8226 leukemia.
Test [9] relates to OVCAR-8 ovarian.
The subject of test [10] is OVCAR-5 ovarian.
In test [11] the test system is OVCAR-4 ovarian.
The subject of test [12] is SK-OV-3 ovarian.
The subject of test [13] is IGROV1 ovarian.
Test [14] deals with OVCAR-3 ovarian.
In test [15] the test system is HS 578T breast.
For test [16], the system named is NCI/ADR-RES ovarian.
Test [17] deals with T-47D breast.
Test [18] has as its system A498 renal.
The subject of test [19] is MOLT-4 leukemia.
For test [20], the system named is UO-31 renal.

Molecules are shown by their SMILES. This is part of a sample that, as a whole, favours compounds with a hit. Of some 83,000 tested, about 20% had one in any assay.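 Results are percent growth after 48 hours of single-concentration exposure. 100 means growth as in untreated cells, lower positive values show inhibition; negative values down to -100 show cell death.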 Values without a mark were called inactive. Active and inactive are the calls of the source. The calls were made as follows: active = growth percent below 10; inactive = the rest.

As to `O=C(N/N=C/c1ccc(Cl)s1)c1[nH]c2ccc(Br)cc2c1-c1ccccc1`, the growth was 41.7% in test [1]; 50.4% in [2]; 111% in test [3]; 25.3% in test [4]; 23.8% in [5]; 10.9% in [6]. Also, the growth is 9.05% (active) in test [7]; 5.6% (active) in [8]; 2.09% (active) in [9]; 52.9% in test [10]; 69.5% in [11]; 29.6% in test [12]. Moreover, the growth in test [13] is 19.5%; in [14], 20.8%; in [15] it was 27%; in test [16] it was 17.2%; in test [17], 64.7%.
Take `CCOC(=O)c1sc(NCC(=O)Nc2cccc([N+](=O)[O-])c2)c(C(=O)OCC)c1C`: the growth is -22.3% (active) in [1]; -11.5% (active) in test [2]; -12.2% (active) in [3]; -62.4% (active) in test [4]; -38% (active) in test [18]; 7.16% (active) in test [6]. Besides, the growth in test [19] was 6.63% (active); in test [7], 19.3%; in test [8], -31.6% (active); in test [9] it was 1.78% (active); in test [10], -13.7% (active); in test [11], -26% (active). The growth in [13] was -41% (active); in test [14], -4.13% (active); in test [15] it was -10.4% (active); in test [17], -10.9% (active).
In the case of `CS(=O)(=O)c1ccc(-c2nc3ccccn3c2C=Nc2ccc(Cl)cc2)cc1`, the growth is 100% in [1]; 81.6% in [2]; 110% in test [3]; 49.4% in test [4]; 79.1% in test [18]; 61.8% in test [6]. The growth in test [19] was 64.9%; in [8], 77.1%; in test [9] it was 86.3%; in test [10], 83.6%; in test [11] it was 88.2%; in test [12], 96.9%. Also, the growth in test [13] is 78.4%; in test [15], 104%; in test [16], 62.3%; in test [17], 65.4%.
Consider `Cc1cc2nc3c4cc(Cl)ccc4n(CC(=O)NCCN(C)C)c3nc2cc1C`, for which the growth in test [1] was 73.8%; in test [2], 79.8%; in [3], 161%; in test [4], -47.4% (active); in test [5], 53.9%; in test [19], -19.4% (active). For the same molecule, the growth is -38% (active) in [7]; -27.3% (active) in [8]; 55.9% in test [9]; -16.7% (active) in test [10]; 95.7% in test [11]; 106% in [12]. The growth in [13] is 56.2%; in test [14] it was 96.7%; in test [15], 71.9%; in test [16], 55.4%; in [17], 82%.
On to `Clc1ccc2c(NCCCn3ccnc3)c3oc4ccccc4c3nc2c1`, for which the growth in test [1] is 16.1%; in test [2], 33.2%; in test [4], 18.1%; in [5], 22.1%; in [18], 8.07% (active); in test [6], 37.4%. In addition, the growth in test [19] was 13.3%; in test [7], 9.35% (active); in test [8], 26.4%; in test [9], 32.1%; in test [10], 38.2%; in test [11], 55%. In addition, the growth in test [12] is 104%; in [13] it was 32.9%; in [14] it was 68.4%; in [15], 61.6%; in [16] it was 45%; in [17], 60.1%.
Consider `CN1CCN(Cc2ccc(NC(=O)c3cncc(C#Cc4cnc5[nH]ncc5c4)c3)cc2C(F)(F)F)CC1`, for which the growth in [1] is 55.4%; in [2], 14.4%; in [4] it was 8.5% (active); in [5], -13.2% (active); in [18], -5.79% (active); in test [6], 20.1%. Further, the growth is 16.9% in test [19]; 10.6% in test [7]; 41.3% in test [9]; 41.6% in test [10]; 54.5% in test [11]; 2.28% (active) in test [12]. The growth in [13] is 7.92% (active); in test [14] it was 51.9%; in [15], 20.1%; in test [16] it was 75.8%; in [17] it was 40.7%.
Regarding `O=[N+]([O-])c1ccc(O)c2ncccc12`, the growth was 26.2% in test [1]; 42.1% in [2]; 23.7% in test [4]; 30.5% in test [5]; 55.7% in test [18]; 17.7% in test [6]. Moreover, the growth was 22.1% in test [8]; 16.9% in test [9]; 40.1% in [10]; 40.8% in test [11]; 58.7% in test [12]; 23.6% in test [13]. Besides, the growth in test [14] is 11.4%; in test [15], 47.3%; in test [16], 15.5%; in test [17] it was 25.9%.
As for `CCN1CCN(/C(=N\c2sc(-c3ccccc3)nc2-c2ccccc2)c2ccccc2)CC1`, the growth in test [1] is 78.8%; in test [2], 76.2%; in test [4], 88.8%; in test [5] it was 65.3%; in test [18], 113%; in test [6] it was 68.1%. The growth in [19] was 60.7%; in [7], 52.8%; in test [8], 57.7%; in test [9], 97.1%; in [10], 91.8%; in test [11], 31.8%. In addition, the growth in [12] is 99.5%; in test [13], 92.9%; in test [14], 87.2%; in test [15], 92.2%; in [16] it was 82.1%; in test [17] it was 63.7%.
`COc1ccc(C(=O)/C=C/c2ccc(OCc3ccc(Cl)cc3)c(OC)c2)cc1OC`: the growth in test [1] is 62.2%; in [2], 76.6%; in test [20] it was 54.1%; in [4], 73.4%; in test [6], 22.5%; in test [19], 38.6%. Moreover, the growth in [7] is 7.68% (active); in test [8], -2.25% (active); in test [9], 58.4%; in [10], 100%; in test [11], 68.6%; in test [12], 82.9%. The growth in test [13] is 73.5%; in [14], 78.5%; in test [15], 82%; in test [16], 55.2%; in test [17], 50.6%.

Values taken from PubChem BioAssay (NCI).
